The values that follow come from ChEMBL document CHEMBL3988442, “University of Dundee, Small-Polar-MMV Screening Library” (2021).

Common to all, as to design: scale not given: direction of the effect not stated beside the values
In assay [1] the target is Protein translocase subunit SecA (Escherichia coli (strain K12)) (UniProt P10408). Put plainly: Assay to Identify E. coli SecA ATPase Inhibitors. In kind it is functional. To be noted: 30 µM.
Assay [2] has as its target T1, Ubiquitin-activating enzyme e1, putative (Leishmania donovani (strain BPK282A1)) (UniProt E9BSI1).
T1 sequence (whole entry): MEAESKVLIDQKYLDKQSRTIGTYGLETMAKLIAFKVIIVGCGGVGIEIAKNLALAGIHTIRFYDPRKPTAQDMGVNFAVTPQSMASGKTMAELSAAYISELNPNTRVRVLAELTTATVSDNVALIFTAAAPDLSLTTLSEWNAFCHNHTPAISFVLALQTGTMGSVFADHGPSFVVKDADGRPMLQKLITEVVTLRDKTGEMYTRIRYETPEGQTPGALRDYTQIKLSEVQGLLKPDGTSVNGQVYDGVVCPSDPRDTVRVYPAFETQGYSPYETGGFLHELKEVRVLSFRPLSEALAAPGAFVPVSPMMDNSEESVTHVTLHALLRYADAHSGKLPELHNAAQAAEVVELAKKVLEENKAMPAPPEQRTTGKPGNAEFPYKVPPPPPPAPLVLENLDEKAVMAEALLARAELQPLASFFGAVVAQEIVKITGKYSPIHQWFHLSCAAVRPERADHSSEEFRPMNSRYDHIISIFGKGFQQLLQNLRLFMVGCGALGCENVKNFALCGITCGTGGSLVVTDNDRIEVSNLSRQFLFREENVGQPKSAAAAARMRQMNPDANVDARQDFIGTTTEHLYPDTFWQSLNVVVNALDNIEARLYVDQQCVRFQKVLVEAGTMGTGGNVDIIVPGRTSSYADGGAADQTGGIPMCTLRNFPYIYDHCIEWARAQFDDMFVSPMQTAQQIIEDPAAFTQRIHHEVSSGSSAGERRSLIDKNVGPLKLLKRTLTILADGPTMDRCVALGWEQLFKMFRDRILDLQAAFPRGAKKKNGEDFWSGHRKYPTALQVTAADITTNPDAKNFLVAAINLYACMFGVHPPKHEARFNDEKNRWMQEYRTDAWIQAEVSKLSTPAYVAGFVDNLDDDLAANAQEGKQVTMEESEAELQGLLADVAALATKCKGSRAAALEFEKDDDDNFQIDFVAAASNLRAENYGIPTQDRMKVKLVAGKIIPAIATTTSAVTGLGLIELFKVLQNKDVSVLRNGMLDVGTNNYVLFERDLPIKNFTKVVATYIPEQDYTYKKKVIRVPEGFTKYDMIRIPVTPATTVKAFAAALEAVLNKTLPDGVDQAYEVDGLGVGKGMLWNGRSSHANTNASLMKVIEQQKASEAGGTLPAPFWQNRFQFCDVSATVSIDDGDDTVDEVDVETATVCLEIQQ
Put plainly: Leishmania donovani Ubiquitin Activating Enzyme (LdE1). The assay is classed as functional. To be noted: 30 µM.

For assay [3], the target named is T2, Aspartate--tRNA(Asp/Asn) ligase (Mycobacterium tuberculosis (strain ATCC 25618 / H37Rv)) (UniProt P9WFW3). Also: in the data most compounds retested in dose-response had high values.
T2 sequence (whole entry): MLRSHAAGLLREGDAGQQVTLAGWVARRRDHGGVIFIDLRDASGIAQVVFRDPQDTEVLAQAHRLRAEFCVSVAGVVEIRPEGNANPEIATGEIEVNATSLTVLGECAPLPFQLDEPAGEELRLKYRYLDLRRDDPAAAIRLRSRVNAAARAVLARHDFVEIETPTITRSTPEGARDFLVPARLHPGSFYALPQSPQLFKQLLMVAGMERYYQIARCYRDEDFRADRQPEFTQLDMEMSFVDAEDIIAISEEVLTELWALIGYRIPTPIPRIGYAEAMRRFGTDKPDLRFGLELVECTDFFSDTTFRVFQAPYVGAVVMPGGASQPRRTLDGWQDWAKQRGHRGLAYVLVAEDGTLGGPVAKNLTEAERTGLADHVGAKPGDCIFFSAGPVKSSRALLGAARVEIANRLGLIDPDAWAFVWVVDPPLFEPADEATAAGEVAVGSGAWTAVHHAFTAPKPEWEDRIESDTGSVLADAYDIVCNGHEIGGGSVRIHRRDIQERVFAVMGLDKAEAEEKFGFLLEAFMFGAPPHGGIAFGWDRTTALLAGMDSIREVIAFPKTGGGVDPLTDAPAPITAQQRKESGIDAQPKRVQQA
The assay can be described thus: Assay for Asp RNA synthetase-1 from Mycobacterium tuberculosis. To be noted: 30 µM. The assay is classed as functional.

The target of assay [4] is AMP-activated protein kinase, AMPK (Homo sapiens) (UniProt P54646+O43741+P54619+Q9UGJ0+Q9Y478+Q13131+Q9UGI9). The assay can be described thus: AMP-dependent Kinase enzyme assay. An in vitro enzyme assay that detects ADP turnover that is directly proportional to AMPK activity. This uses naive AMPK that is activated during the assay with MK-8722. The assay is classed as functional. To be noted: 30 µM.

Assay [5] concerns the target Sialic acid-binding Ig-like lectin 9 (Homo sapiens) (UniProt Q9Y336). The assay can be described thus: Hs-Siglec9 ALPHAscreen SOP 20170721. To be noted: 10 µM.
The test system of assay [6] is Trypanosoma cruzi. The assay can be described thus: Trypanosoma cruzi phosphomannomutase and mannose-1-phosphate guanylyltransferase assay. In kind it is functional. To be noted: 10 µM.
The target in assay [7] is T3, Arginase-2, mitochondrial (Homo sapiens) (UniProt P78540).
T3 sequence (whole entry): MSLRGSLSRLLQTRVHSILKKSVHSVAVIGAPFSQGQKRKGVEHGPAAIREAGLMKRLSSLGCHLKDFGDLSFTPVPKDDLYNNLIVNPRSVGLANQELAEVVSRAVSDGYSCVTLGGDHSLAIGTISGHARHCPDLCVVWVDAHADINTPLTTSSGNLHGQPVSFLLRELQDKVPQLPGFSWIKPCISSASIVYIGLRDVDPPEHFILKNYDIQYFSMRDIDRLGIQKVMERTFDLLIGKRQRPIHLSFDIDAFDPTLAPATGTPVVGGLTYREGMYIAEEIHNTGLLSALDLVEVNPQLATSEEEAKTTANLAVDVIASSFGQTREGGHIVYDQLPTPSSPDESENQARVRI
The assay can be described thus: in vitro enzyme assay to detect the production of urea directly proportional to the activity of Arginase II. Also: in the data most compounds retested in dose-response had high values. To be noted: 33.3 µM. In kind it is functional.

Assay [8] addresses T4, Proteasome subunit beta (Trypanosoma cruzi) (UniProt O96673).
T4 sequence (whole entry): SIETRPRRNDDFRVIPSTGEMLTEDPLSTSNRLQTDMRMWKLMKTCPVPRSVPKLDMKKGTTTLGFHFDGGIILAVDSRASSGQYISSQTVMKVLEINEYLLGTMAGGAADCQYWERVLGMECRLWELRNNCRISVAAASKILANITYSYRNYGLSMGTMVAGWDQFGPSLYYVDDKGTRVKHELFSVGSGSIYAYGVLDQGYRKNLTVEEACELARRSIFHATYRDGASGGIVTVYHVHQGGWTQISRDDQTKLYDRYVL
The assay can be described thus: Trypanosoma cruzi proteasome chymotrypsin-like activity (TcProtChymo) assay. Also: in the data most compounds retested in dose-response had high values. In kind it is functional. The note with it: 9.37 µM.

Assay [9] is filed under the species Homo sapiens. The assay can be described thus: To identify inhibition of the IFN signalling (Jak-Stat) pathway via expression of an eGFP reporter gene under the control of an IFN-stimulated response element (ISRE) containing MxA promoter. In kind it is functional. To be noted: 30 µM. (In general: A reporter such as luciferase makes a cellular process visible.)

For assay [10], the target named is T5, Tyrosyl-tRNA synthetase, putative (Trypanosoma cruzi (strain CL Brener)) (UniProt Q4DSP6).
T5 sequence (whole entry): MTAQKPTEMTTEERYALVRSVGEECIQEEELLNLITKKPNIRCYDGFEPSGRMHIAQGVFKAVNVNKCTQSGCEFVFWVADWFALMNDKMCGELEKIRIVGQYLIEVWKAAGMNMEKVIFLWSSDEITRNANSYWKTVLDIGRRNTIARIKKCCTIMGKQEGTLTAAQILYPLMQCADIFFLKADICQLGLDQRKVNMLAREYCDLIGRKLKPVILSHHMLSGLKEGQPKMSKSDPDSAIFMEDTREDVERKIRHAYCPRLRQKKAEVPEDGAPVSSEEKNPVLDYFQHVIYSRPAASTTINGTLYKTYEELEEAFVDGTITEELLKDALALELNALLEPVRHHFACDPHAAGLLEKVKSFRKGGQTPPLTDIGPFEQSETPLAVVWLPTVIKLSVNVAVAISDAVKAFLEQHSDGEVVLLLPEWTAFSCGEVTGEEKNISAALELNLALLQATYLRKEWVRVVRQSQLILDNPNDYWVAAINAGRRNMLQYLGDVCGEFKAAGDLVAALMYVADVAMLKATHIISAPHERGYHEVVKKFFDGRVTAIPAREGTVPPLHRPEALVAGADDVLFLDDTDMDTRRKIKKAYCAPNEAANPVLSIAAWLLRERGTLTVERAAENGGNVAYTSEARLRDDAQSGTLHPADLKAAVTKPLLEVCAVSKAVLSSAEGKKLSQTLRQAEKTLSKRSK
Put plainly: Trypanosoma cruzi tyrosyl tRNA synthetase (TcYRS) _High Tyrosine SOP. Also: in the data most compounds retested in dose-response had high values. In kind it is functional. The note with it: 30 µM.

Assay [11] deals with T5, Tyrosyl-tRNA synthetase, putative (Trypanosoma cruzi (strain CL Brener)). Put plainly: Trypanosoma cruzi tyrosyl tRNA synthetase (TcYRS) SOP. In kind it is functional. The note with it: 30 µM.
In assay [12] the target is Chromo domain-containing protein 1 (Saccharomyces cerevisiae (strain ATCC 204508 / S288c) (Baker's yeast)) (UniProt P32657). Put plainly: ScCHD-1 Enzyme Inhibition Assay. Also: in the data most compounds retested in dose-response had high values. In kind it is functional. To be noted: 30 µM.
The target of assay [13] is Shiga toxin 2 (Escherichia coli O157:H7) (UniProt P09385+P09386). The assay can be described thus: E. coli 0.157:H7 Shiga Toxin SOP - stx2 screening assay. The assay is classed as functional. To be noted: 30 µM.

Molecules are shown by their SMILES. For part of these data: Potency and affinity values are given separately.

Sequence of Chromo domain-containing protein 1 (Saccharomyces cerevisiae (strain ATCC 204508 / S288c) (Baker's yeast)) (P32657 whole entry, the tested form may be a part): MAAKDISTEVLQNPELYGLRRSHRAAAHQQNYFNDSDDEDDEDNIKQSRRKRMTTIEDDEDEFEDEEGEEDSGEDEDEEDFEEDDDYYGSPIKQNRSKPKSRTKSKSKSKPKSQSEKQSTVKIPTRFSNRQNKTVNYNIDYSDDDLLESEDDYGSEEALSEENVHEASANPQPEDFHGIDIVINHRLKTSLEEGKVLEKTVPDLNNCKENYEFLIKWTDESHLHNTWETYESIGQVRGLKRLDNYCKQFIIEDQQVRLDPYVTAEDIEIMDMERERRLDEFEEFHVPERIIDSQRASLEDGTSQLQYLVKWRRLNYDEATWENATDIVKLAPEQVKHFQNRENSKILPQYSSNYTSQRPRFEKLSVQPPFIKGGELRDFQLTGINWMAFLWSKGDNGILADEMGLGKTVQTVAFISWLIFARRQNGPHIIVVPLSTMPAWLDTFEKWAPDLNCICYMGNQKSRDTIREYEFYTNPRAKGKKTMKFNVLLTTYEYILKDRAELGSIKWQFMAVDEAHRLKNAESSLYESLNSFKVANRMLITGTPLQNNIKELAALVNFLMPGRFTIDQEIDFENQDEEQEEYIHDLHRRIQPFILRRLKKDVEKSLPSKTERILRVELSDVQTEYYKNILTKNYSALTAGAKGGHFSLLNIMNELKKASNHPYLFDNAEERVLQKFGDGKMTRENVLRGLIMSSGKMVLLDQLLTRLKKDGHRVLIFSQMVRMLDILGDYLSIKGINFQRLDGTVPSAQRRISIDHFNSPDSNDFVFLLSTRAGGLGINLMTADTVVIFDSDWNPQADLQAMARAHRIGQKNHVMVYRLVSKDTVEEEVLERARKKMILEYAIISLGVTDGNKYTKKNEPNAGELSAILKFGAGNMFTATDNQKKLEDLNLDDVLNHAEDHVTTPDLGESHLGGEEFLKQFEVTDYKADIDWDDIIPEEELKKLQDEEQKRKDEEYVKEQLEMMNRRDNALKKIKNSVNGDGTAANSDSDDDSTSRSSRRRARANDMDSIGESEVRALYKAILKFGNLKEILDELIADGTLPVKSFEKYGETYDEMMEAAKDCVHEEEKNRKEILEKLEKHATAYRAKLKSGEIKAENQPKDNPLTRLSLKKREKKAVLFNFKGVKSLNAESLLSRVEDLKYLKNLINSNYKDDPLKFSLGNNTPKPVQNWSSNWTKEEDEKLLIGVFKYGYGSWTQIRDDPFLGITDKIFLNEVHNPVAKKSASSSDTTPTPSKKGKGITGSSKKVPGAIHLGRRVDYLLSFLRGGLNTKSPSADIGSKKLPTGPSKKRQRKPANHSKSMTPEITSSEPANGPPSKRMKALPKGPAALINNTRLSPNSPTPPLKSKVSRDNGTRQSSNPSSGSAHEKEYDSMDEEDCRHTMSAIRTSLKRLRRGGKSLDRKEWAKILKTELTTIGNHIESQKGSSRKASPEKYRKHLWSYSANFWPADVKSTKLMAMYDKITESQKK
Sequence of Protein translocase subunit SecA (Escherichia coli (strain K12)) (P10408 whole entry): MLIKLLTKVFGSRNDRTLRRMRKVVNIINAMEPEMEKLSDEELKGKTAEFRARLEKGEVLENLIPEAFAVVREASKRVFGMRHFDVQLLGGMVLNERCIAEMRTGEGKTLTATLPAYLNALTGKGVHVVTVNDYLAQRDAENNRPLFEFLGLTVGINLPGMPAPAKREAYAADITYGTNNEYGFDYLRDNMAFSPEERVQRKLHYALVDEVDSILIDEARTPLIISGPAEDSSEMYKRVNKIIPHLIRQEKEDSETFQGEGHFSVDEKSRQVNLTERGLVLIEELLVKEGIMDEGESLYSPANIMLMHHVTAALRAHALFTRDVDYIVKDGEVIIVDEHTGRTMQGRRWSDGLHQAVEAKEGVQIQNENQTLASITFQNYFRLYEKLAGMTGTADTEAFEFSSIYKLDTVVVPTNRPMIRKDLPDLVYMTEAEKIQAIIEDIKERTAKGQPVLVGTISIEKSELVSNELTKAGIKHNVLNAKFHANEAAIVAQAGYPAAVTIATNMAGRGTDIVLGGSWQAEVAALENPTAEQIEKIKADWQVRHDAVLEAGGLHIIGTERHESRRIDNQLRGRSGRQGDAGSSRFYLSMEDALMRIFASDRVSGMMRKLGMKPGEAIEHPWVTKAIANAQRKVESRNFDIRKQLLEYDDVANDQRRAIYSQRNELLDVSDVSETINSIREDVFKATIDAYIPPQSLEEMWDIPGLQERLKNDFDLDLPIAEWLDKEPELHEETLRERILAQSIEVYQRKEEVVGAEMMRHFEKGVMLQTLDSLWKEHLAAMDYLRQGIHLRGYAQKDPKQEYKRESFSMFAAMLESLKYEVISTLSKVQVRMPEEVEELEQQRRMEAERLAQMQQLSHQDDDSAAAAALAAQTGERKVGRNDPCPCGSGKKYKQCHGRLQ
Sequence of Sialic acid-binding Ig-like lectin 9 (Homo sapiens) (Q9Y336 whole entry): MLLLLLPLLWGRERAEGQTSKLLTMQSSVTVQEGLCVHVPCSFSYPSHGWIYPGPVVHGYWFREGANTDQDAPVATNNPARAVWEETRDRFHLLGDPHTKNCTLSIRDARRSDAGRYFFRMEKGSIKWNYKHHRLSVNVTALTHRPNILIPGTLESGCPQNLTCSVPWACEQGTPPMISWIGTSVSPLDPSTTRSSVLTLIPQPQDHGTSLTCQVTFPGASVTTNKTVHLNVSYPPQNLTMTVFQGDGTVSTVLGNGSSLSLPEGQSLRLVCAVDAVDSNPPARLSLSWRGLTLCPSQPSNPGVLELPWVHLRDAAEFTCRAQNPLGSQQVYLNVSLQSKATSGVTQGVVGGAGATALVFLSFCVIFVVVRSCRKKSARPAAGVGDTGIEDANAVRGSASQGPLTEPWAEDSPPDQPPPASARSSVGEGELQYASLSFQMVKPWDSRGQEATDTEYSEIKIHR

As to `CNCCc1nc2cc(F)ccc2[nH]1`, the Percent Effect is -3.21% in assay [1]; 0% in assay [2]; 5.99% in assay [3]; -8.1% in [4]; -3.69% in [5]; -6.13% in assay [6]. Besides, the Percent Effect in assay [7] is 5.21%; in assay [8], 5.23%; in [9] it was 4.18%; in [10], -4.92%; in [11], -8.64%; in [12], -3.45%.

Consider `O=C(NCC(F)(F)F)C1=NOC2(CCCNC2)C1` (centres undefined), for which the Percent Effect in assay [1] was -8.38%; in assay [2], 3.9%; in assay [3], 1.78%; in assay [5], 4%; in assay [6] it was -3.21%; in assay [7], -4.86%. In addition, the Percent Effect in assay [8] is 4.15%; in [9], -6.57%; in [13], 13.8%; in [10] it was 4.74%; in assay [11] it was 2.56%; in [12], -0.335%.

As to `NCC1[C@H]2CN(CCc3ccccc3)C[C@@H]12` (some centres undefined), the Percent Effect in assay [1] was -7.01%; in [2], 14.3%; in [3], 2.14%; in assay [5], -1.73%; in [6] it was -4.5%; in [7], -1.37%. The Percent Effect in assay [8] was 11.1%; in assay [9], 15.4%; in [13], -0.684%; in assay [10], 6.76%; in assay [11], 0%; in [12] it was -10.2%.

As for `CC[C@H]1NCCC[C@]12CCC(=O)N2Cc1ccncc1`, the Percent Effect was -3.12% in [1]; 11.7% in [2]; 0.865% in assay [3]; 1.31% in [5]; 0% in [6]; 1.37% in assay [7]. For the same compound, the Percent Effect in [8] was -0.772%; in assay [9] it was -15%; in assay [13], -6.09%; in assay [10] it was 5.8%; in assay [11], 15%; in assay [12], -0.792%.

On to `c1ccc(CN2CCC3(CC2)CCN(Cc2cccs2)C3)nc1`, for which the Percent Effect in [1] is -3.68%; in [2], 11.7%; in assay [3], 1.23%; in [5] it was -8.25%; in [6], -1.31%; in assay [7], -0.457%. Further, the Percent Effect in [8] was 6.61%; in assay [9] it was -11.1%; in assay [13] it was -13.1%; in assay [10] it was 8.7%; in [11] it was -12.5%; in [12] it was -12%.

For the compound `CSc1nccc(N2CCN(C)C3(CCNC(=O)CC3)C2)n1` (centres undefined), the Percent Effect in [1] was -5.63%; in assay [2] it was 8%; in [3] it was -0.126%; in assay [4], -1.22%; in [5], 2.82%; in [6], -1.66%. Further, the Percent Effect is 5.73% in assay [7]; 12.6% in assay [8]; -2.91% in [9]; 3.83% in assay [10]; 13.6% in assay [11]; -6.95% in [12].

For the compound `NC(=O)CN1CCCN(C(=O)Cc2ccc3ccccc3c2)CC1`, the Percent Effect in [1] is -7.48%; in assay [2], 0%; in assay [3], 2.66%; in assay [5], 1.74%; in [6], -13.2%; in assay [7], -6.21%. The Percent Effect is 0.594% in assay [8]; 24.3% in assay [9]; -25.4% in [13]; -0.526% in assay [10]; -5.13% in [11]; -8.56% in assay [12].
